# JMJD2E inh – blocks human JMJD2E demethylase activity | JMJD2E catalytic domain, FDH-coupled NADH fluorescence (FDH is formaldehyde dehydrogenase) | Potency, µM (titrated, usually from 57.1 µM), for the others: at the highest dose activity change, negative = inhibition, most hits filed as inhibitors | hit rate 1.6% among 230,000;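 note: potency is the fitted concentration of half-maximal effect; 0% = wells with enzyme and -100% = buffer wells without enzyme; nearly all actives have a fitted effect of over 50% in size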
# Target sequence (B2RXH2 1-337 limits assumed): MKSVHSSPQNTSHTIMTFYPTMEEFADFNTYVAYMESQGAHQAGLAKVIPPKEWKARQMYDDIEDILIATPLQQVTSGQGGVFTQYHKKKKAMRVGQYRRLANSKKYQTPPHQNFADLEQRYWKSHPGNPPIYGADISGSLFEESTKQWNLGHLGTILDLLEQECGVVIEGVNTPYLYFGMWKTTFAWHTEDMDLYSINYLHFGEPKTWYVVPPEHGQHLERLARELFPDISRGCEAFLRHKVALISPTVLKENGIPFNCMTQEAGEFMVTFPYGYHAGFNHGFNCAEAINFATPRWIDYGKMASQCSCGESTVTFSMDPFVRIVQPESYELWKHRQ
# HPGD inh – HPGD (human) dehydrogenase inhibition | hit rate 4.3% among 150,000 | AID 894 | Potency, µM, for the others: top-dose activity change, negative = inhibition, actives largely listed as inhibitors | purified HPGD, NADH fluorescence kinetic, PGE2 substrate; note: potency is the fitted concentration of half-maximal effect
# Target sequence (P15428 whole entry, looked up): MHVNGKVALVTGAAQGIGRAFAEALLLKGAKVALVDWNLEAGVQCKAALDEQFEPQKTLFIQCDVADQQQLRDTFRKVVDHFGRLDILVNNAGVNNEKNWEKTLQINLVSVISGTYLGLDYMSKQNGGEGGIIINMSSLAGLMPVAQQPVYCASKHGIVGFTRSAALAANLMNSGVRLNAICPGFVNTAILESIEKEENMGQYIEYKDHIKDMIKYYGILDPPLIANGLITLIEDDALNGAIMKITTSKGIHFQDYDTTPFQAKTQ
#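 NADH formation kinetics: reaction with 30 uM PGE2 and 1 mM NAD+ (final), 20 nM enzyme, Tris-HCl pH 8 with Tween 20, after 15 min compound preincubation at room temperature. Fluorescence change, last versus first of five reads.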
# ALDH1A1 block – inhibitors of human aldehyde dehydrogenase 1A1 | hit rate 7.3% among 220,000 | Purified ALDH1A1, NADH fluorescence, propionaldehyde substrate | P00352 | Potency, µM (doses to about 75.3 µM), inactives show at the top dose activity, negative = inhibition, usual class: inhibitors;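 note: potency is the fitted concentration of half-maximal effect; plate controls were no enzyme wells and a reference inhibitor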
# PNC inhibitor – inhibitors of perinucleolar compartment assembly | PC3M PTB-GFP, PNC prevalence imaging, 16 h; hits give low values | activity change (PNC), negative = inhibition, % at 10 µM | hit rate 3.1% among 140,000 | AID 2417;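 active = readout at or below -70, meaning at least 70% loss of cells showing the perinucleolar compartment, a nuclear body marking cancer cells; inconclusive = readout between -30 and a set limit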;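 note: plate controls were DMSO wells for no effect and camptothecin positive control wells for full effect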
#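 Read-out is percentage of cells bearing a perinucleolar compartment, from automated 20x imaging of fixed, Hoechst-stained PC3M PTB-GFP cells. Cells were seeded 4 h, then exposed 16 h to compound (23 nl of library stock) in duplicate plates.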
# Starred values were filed as active, the others as inactive; u = inconclusive; x = no result given; [ ] = dose if it differs, or a comment. Compounds with a hit are over-represented: about 11% of the library has one in this group of screens. Unless noted, calls come from the whole dose curve; as a rule, active = well fitted inhibition curve with a large enough effect (not every such curve was filed as active); inconclusive = small, poorly fitted or top-dose-only effect, or another doubt; inactive = no such curve, though single readings can be large or run the other way. Unless noted, % is set by controls: 0 for no effect and ±100 for the full control effect.
SMILES,JMJD2E inh,HPGD inh,ALDH1A1 block,PNC inhibitor
Fc1ccc(CCNCc2ccccc2Cl)cc1,3.1%,2.0%,-1.2%,35.0
C[N+]1([O-])CCC[C@@H]1c1cccnc1 (stereo partly drawn),x,x,-1.0%,x
CCCCOc1ccc(CC2C(=O)N(C)C(=O)N(C)C2=O)cc1,3.2%,-18.9%,13.2%,u
O=[N+]([O-])c1ccccc1-c1ccccc1,x,-11.2%,u,x
C=CCN1C(=O)NC(=O)/C(=C/c2ccc(OC)c(COc3ccc(NC(C)=O)cc3)c2)C1=O,-24.8%,x,u,x
CN1C(=O)C(Cc2ccsc2)C(=O)N(C)C1=O,-14.5%,-14.9%,12.6µM*,0.8
COc1ccccc1/C=C1/C(=N/O)C2CCN1CC2,-3.7%,-26.3%,15.8µM*,24.4
Clc1ccc(-c2nc3ccc(Cl)cn3c2CN2CCOCC2)cc1,u,-21.0%,-2.2%,u
Fc1ccc(Cn2nnnc2CN2CCC(n3nnc4cc(C(F)(F)F)ccc43)CC2)cc1,0.3%,x,x,x
COc1ccc(/C=C/C2=CCN(C)CC2)cc1,-5.7%,x,25.1µM*,x
O=[N+]([O-])c1cc(O)c(O)c([N+](=O)[O-])c1,10µM*,u,u,x
Cn1cc(NC(=O)CCl)cn1,-5.2%,x,17.8µM*,x
c1csc(CN2CCC3(CCNCC3)CC2)n1,x,-7.7%,3.2%,x
O=C(c1ccco1)N1CCC2(CC1)CN(Cc1ccncc1)C2,x,-4.4%,12.6µM*,x
O=C1NC(=S)N(C2CC2)C(=O)/C1=C/c1ccc2c(c1)CCN2CCCCl,u,11.2µM*,0.891µM*,56.5
CC1(C)Cc2c(sc3nc4n(-c5ccccc5)c(=O)c(CCC(=O)O)nn4c(=O)c23)CO1,31.6µM*,x,x,x
Fc1ccc(CNCCc2ccccc2)cc1,31.6µM*,x,u,x
CN(C)c1ccccc1,x,-13.7%,-5.0%,x
CN1C(=O)C(Cc2ccc3c(c2)OCO3)C(=O)N(C)C1=O,0.6%,-15.3%,23.8µM*,-12.2
O=C(O)C[C@H]1OCC=C2CN3CC[C@]45c6ccccc6N[C@@H]4[C@H]1[C@H]2C[C@H]35,x,-7.4%,-8.2%[13.5 µM],x
C(=C\c1ccccc1)/CN1CCN(CCOC(c2ccccc2)c2ccccc2)CC1,x,x,-4.9%,x
Cc1nn(Cc2ccccc2)c2c1C(c1ccco1)C(C#N)=C(N)O2 (stereo not drawn),-7.0%,-17.6%,28.2µM*,u
O=[N+]([O-])/C=C/c1c(OCc2ccccc2)ccc2ccccc12,-2.9%,15.8µM*,-8.3%,24.7
CCCCCCCCc1[se]c2ccccc2c1[Se]c1ccccc1,x,-16.0%,1.2%,x
CCCCCCCCCCCCCC(=O)O[C@@H]1[C@@H](C)[C@@]2(O)[C@H](C=C(CO)C[C@]3(O)C(=O)C(C)=C[C@@H]23)[C@@H]2C(C)(C)C12OC(C)=O (stereo partly drawn),x,x,-1.9%,x
SMILES,JMJD2E inh,HPGD inh,ALDH1A1 block,PNC inhibitor
O=C(O)C1(c2ccc(Cl)cc2)CCC1,2.8%,-5.6%,0.7%,-80.9*
Cc1nonc1-c1nc(-c2nonc2N)n[nH]1,-0.7%,14.1µM*,-1.3%,-25.7
O=C(c1ccco1)N1CCC[C@@]2(CCN(Cc3ccncc3)C2)C1,x,-6.6%,10µM*,x
O=c1c2cc(Cl)cc(Cl)c2nc(CN2CCOCC2)n1-c1ccccc1F,1.6%,-15.8%,14.1µM*,u
Cc1nn(CCC#N)c2c1P(=S)(N1CCCC1)OC(c1ccc(F)cc1)=N2 (stereo not drawn),-13.0%,20µM*,7.08µM*,-1.8
COc1ccc(-c2cc(C(F)(F)F)n3nc(C(=O)N4CCC5(CC4)OCCO5)cc3n2)cc1OC,u,12.6µM*,10µM*,-1.9
CCN1C(=O)/C(=C/c2ccc3c(c2)CCN3CCCCl)C(=O)NC1=S,u,7.94µM*,0.199µM*,-99.4*
Oc1ccccc1-c1ccccc1,x,u,17.8µM*,x
CN(C)c1ncc(/C=C2/C(=O)NC(=S)N(C3CCCCC3)C2=O)cn1,-14.2%,x,u,x
O=C(O)CNC(=O)c1ccc([As](=O)(O)O)cc1,x,-5.3%,4.2%[13.5 µM],x
[CH3][Hg][Cl],x,u,0.708µM*,x
Cc1cc(=O)n2[nH]c(C)cc2n1,u,x,-12.2%,x
COC(=O)CCCc1[se]c2ccccc2c1I,x,22.4µM*,31.6µM*,x
O=C(c1ccncc1)N1CCC2(CC1)CN(Cc1ccccc1)C2,x,-3.5%,-1.1%,x
C=CC[N+]1(C)CCC23c4c5ccc(O)c4O[C@H]2C(=O)CC[C@@]3(O)C1C5 (stereo partly drawn),x,x,-15.3%,x
COc1ccccc1N1C(=O)NC(=O)/C(=C/c2ccc3c(c2)Cc2ccccc2-3)C1=O,u,u,u,13.8
COC(=O)/C(C)=C\CC12OC(C)(C)C3CC(C=C4C(=O)c5c(OC)c6c(c(CC=C(C)C)c5OC431)OC(C)(CCC=C(C)C)C=C6)C2=O (stereo not drawn),u,-21.4%,u,x
N#CCCC#N,x,-10.2%,28.2µM*,x
O=c1c2ccccc2nc(CNCC2CCCO2)n1-c1ccc(F)cc1 (stereo not drawn),4.5%,x,u,x
CC(=O)O[C@H]1[C@H]2[C@@H](OC(=O)Cc3ccccc3)[C@@H](C)C[C@]2(OC(C)=O)C(=O)/C(C)=C/[C@@H]2[C@H](CC[C@@]13CO3)C2(C)C,x,-4.3%,-1.8%,x
CN1C(=O)C(Cc2cccs2)C(=O)N(C)C1=O,8.7%,-7.6%,3.7%,-9.6
Cc1cc(C(=O)OCC(=O)NC(=O)c2cccn2C)c2ccccc2n1,0.3%,x,u,x
C=CCN1C(=O)NC(=O)/C(=C/c2ccc(OC)c(CSc3ccccn3)c2)C1=O,-22.5%,28.2µM*,12.6µM*,83.1
ClC(Cl)C(Cl)Cl,x,-12.0%,12.1%,x
NC(Cn1ccc(=O)c(O)c1)C(=O)O (stereo not drawn),u,-6.1%,8.4%,x
SMILES,JMJD2E inh,HPGD inh,ALDH1A1 block,PNC inhibitor
NC(=NCc1ccc(Cl)cc1)SCCCc1cnc[nH]1,2.7%,-7.9%,14.1%,x
CC(C)CC(N)C1(c2ccc(Cl)cc2)CCC1 (stereo not drawn),4.3%,-3.4%,0.2%,x
O=C1NC(=O)C(=Cc2ccc(OCCOc3ccc([N+](=O)[O-])cc3)cc2)C(=O)N1,28.2µM*,x,17.8µM*,x
CN1C(=O)C(=Cc2coc3ccccc3c2=O)C(=O)N(C)C1=O,-11.3%,x,0.891µM*,x
CCCn1cc(C(=O)O)cn1,-1.6%,x,4.2%,x
FC(F)(F)c1ccc2c(c1)ncn2C1CCN(Cc2nnnn2C2CCCCC2)CC1,8.9%,u,0.562µM*,-100.0*
[Cd+2].[Cl-].[Cl-],x,8.91µM*,3.98µM*,x
COP(=S)(OC)SCn1nnc2ccccc2c1=O,u,28.2µM*,12.6µM*,x
O=c1c2ccccc2nc(CNCc2ccco2)n1-c1ccc(F)cc1,-2.8%,-5.3%,0.2%,-82.8*
O=C(c1cc2ccccn2n1)N1CCC2(CC1)OCCO2,-4.2%,-11.4%,u,u
CN(C)c1ccc(C(=O)c2ccc(N(C)C)cc2)cc1,-6.4%,u,28.2µM*,-29.1
O=[N+]([O-])c1ccc(O)c([N+](=O)[O-])c1,-25.7%,-2.3%,u,x
O=C(N1CCOCC1)C1(c2ccccc2)CCNCC1,x,1.4%,11.6%[13.5 µM],x

# Screening data deposited in PubChem by National Center for Advancing Translational Sciences (NCATS).
